# JMJD2E inh: qHTS Assay for Inhibitors of Human Jumonji Domain Containing 2E (JMJD2E); Lysine-specific demethylase 4E (Homo sapiens), B2RXH2; JMJD2E catalytic domain, FDH-coupled NADH fluorescence (FDH is formaldehyde dehydrogenase); Potency, µM (series often up to 57.1 µM), inactives show at the top dose activity change, negative = inhibition, most hits filed as inhibitors; actives 1.6% (n = 230,000); AID 2147, 2009;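 further: 0% = wells with enzyme and -100% = buffer wells without enzyme; nearly all actives have a fitted effect of over 50% in size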
# ALDH1A1 block: qHTS Assay for Inhibitors of Aldehyde Dehydrogenase 1 (ALDH1A1); Aldehyde dehydrogenase 1A1 (Homo sapiens), P00352; Purified ALDH1A1, NADH fluorescence, propionaldehyde substrate; Potency, µM (doses to about 75.3 µM), for inactives: at the top dose activity, negative = inhibition, actives largely listed as inhibitors; actives 7.3% (n = 220,000); AID 1030, 2008;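 further: plate controls were no enzyme wells and a reference inhibitor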
# Target sequence (P00352 whole entry, looked up): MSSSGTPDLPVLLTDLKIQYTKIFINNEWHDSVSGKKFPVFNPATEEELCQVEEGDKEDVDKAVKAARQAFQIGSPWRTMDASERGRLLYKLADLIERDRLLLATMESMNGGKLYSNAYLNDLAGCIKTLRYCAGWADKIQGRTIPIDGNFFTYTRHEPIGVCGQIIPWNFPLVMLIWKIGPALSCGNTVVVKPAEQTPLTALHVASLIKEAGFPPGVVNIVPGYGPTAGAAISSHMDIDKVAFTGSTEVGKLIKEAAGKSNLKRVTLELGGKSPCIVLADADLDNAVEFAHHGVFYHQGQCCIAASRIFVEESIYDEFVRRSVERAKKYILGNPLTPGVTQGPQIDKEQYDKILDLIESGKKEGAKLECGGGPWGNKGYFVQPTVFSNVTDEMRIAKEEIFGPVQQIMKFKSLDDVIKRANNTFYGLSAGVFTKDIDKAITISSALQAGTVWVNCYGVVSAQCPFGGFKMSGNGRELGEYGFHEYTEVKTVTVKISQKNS
# HTT cytoprotect: qHTS Multiplex Assay to Identify Dual Action Probes in a Cell Model of Huntington: Cytoprotection (ATP) | Potency, µM (highest dose often 56.4 µM), without a hit: cytoprotection (ATP increase), most hits filed as activators | actives 0.14% (n = 230,000) | PC12 HTT-Q103 induced, cytoprotection, ATP luminescence, 40 h | AID 1471, 2008; active means well fitted curve in the direction sought with a large enough effect; inconclusive means small, poorly fitted or top-dose-only effect, or another doubt; inactive means no such curve, though single readings can be large; an effect the other way counts as inactive or inconclusive; further: % of control where 0% means no effect; nearly all actives have a fitted effect of over 45% in size
#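 Readout: ATPlite luminescence (ATP level). Model: stable PC12, inducible Htt exon1 Q103-GFP. Inducer: tebufenozide, 100 nM final. Compounds: dose series. No G418 in medium.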
# Lamin A splicing: qHTS Assay for Modulators of Lamin A Splicing. HeLa LMNA splicing GFP/RFP minigene ratio, 48 h. Potency, µM (series often up to 46.1 µM), inactives show at the top dose ratio change, negative = inhibition, actives largely listed as inhibitors. actives 0.01% (n = 200,000). AID 1487, 2009; active means well fitted inhibition curve with a large enough effect in the signal ratio, with a control signal flat, not every such curve was filed as active; inconclusive means small, poorly fitted or top-dose-only effect, or effect the other way, or a change in a side signal; the % refers to the signal ratio; further: on the % scale 0 is the no-effect control and ±100 the full control effect
#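 S3 HeLa cells stably expressing lamin A-EGFP splicing minigene plus DsRed2, 600 cells/well, 48 h compound exposure at 37C. Laser-scanning cytometry; analysed as GFP (500-530 nm)/RFP (575-640 nm) total intensity ratio; 0.5% DMSO vehicle.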
# HttQ103 aggreg: qHTS Multiplex Assay to Identify Dual Action Probes in a Cell Model of Huntington: Aggregate Formation (GFP); Potency, µM (top dose mostly 46.1 µM), without a hit: at the highest dose activity change, negative = inhibition, hits mostly inhibitors; PC12 HttQ103-GFP aggregates, Acumen cytometry, 40 h; actives 1.1% (n = 220,000); active means well fitted curve in the direction sought with a large enough effect; inconclusive means small, poorly fitted or top-dose-only effect, or another doubt; inactive means no such curve, though single readings can be large; an effect the other way counts as inactive or inconclusive; further: on the % scale 0 is the no-effect control and ±100 the full control effect; nearly all actives have a fitted effect of over 60% in size
#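 Using laser scanning cytometry, GFP-positive aggregates were counted after lysis of PC12 cells induced with 100 nM tebufenozide to express HTT exon 1 Q103–GFP. Compounds were tested in titration.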
# HPGD inh: qHTS Assay for Inhibitors of HPGD (15-Hydroxyprostaglandin Dehydrogenase). AID 894, 2007. Potency, µM, for inactives: at the highest dose activity change, negative = inhibition, hits mostly inhibitors. actives 4.3% (n = 150,000). 15-hydroxyprostaglandin dehydrogenase [NAD(+)] (Homo sapiens), P15428. purified HPGD, NADH fluorescence kinetic, PGE2 substrate; further: on the % scale 0 is the no-effect control and ±100 the full control effect
# Target sequence (P15428 whole entry, looked up): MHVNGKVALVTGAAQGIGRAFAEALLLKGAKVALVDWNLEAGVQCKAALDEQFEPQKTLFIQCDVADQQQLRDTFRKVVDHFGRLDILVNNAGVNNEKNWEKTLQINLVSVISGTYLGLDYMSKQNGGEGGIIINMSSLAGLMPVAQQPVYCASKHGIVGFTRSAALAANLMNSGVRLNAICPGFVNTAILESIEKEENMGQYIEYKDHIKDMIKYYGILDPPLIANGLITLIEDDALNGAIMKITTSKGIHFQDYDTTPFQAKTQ
#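 20 nM HPGD preincubated 15 min at room temperature with compound in 50 mM Tris-HCl pH 8, 0.01% Tween 20. Started with 1 mM NAD+ and 30 uM prostaglandin E2; NADH fluorescence (360/450 nm) read 5 times over 30-s intervals, last minus first.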
# Starred values were filed as active, the others as inactive; u = inconclusive; x = no result shown; [ ] = another dose, or the depositor's remark. In the library only some 9.2% were active in any assay of this set; here they are far more common. Unless noted, the call rests on the fitted dose curve; in most records, active means well fitted inhibition curve with a large enough effect (not every such curve was filed as active); inconclusive means small, poorly fitted or top-dose-only effect, or another doubt; inactive means no such curve, though single readings can be large or run the other way. Potency means the concentration at half of the fitted maximal effect.
SMILES,JMJD2E inh,ALDH1A1 block,HTT cytoprotect,Lamin A splicing,HttQ103 aggreg,HPGD inh
O=C(O)c1cc[c]([Hg][S]c2ncnc3nc[nH]c23)cc1,x,0.89µM*,-76%[10 µM],x,x,0.22µM*
COc1cc2c(c(OC)c1OC)-c1ccc(O)c(=O)cc1[C@@H](NC(C)=O)CC2,11µM*,-7%,u,x,x,-14%
CC[C@@]1(O)CC(O)c2c(cc3c(c2O)C(=O)c2c(O)ccc(O)c2C3=O)C1C(=O)OC (stereo partly specified),13µM*,1%,-270%,x,x,-5%
COC[C@H]1OC(=O)c2coc3c2[C@@]1(C)C1=C(C3=O)[C@H]2CCC(=O)[C@@]2(C)C[C@H]1OC(C)=O,11µM*,28µM*,-42%,x,x,32µM*
N#CC(=Cc1ccc(O)c(O)c1)C(N)=S,8.9µM*,0.79µM*,x,u,x,28µM*
COc1ccc(OP(=O)(Nc2ccccc2)Nc2ccccc2)cc1,10%,4%,7%,-7%,4%,14µM*
C[C@@H]1[C@H]2C=C[C@@H]1[C@@H](c1c3ccc(=O)c(O)c-3oc3c(O)c(O)ccc13)[C@@H]2C(=O)O,x,x,-5%[10 µM],x,x,x
CC(=O)O[C@@H]1C[C@@]2(C)C(c3ccoc3)C[C@H]3O[C@]32[C@]2(C)C(=O)C(O)=C3C(C)(C)C(=O)C=C[C@]3(C)C12 (stereo partly specified),-1%,1%,x,x,x,-8%
COc1ccc(/C=N/N=C(/N)N[N+](=O)[O-])c(OC)c1,u,-1%,-18%,u,13%,-29%
CNc1ccc2oc(C[C@@H]3O[C@@]4(CC[C@H]3C)O[C@@H]([C@@H](C)C(=O)c3ccc[nH]3)[C@@H](C)C[C@H]4C)nc2c1C(=O)O,x,x,-65%[1.9 µM],x,x,x
CC(C)Oc1ccc(Cc2c(O)[nH]c(=O)[nH]c2=O)cc1,-27%,-10%,-11%[10 µM],1%,1%,-5%
O=C(c1cc(C(=O)NCc2ccccc2)c(=O)n(Cc2ccccc2)c1)c1cc(Cl)ccc1O,-24%,u,x,u,u,16µM*
CN1C(=O)C(Cc2c[nH]c3ccccc23)C(=O)N(C)C1=O,u,14µM*,-11%[0.074 µM],-20%,-16%,u
CNC1=CN(O)C(c2ccccc2)=c2cc(Cl)ccc2=N1,x,14%,u,u,-7%,-14%
OC(c1ccc(Cl)cc1)(c1ccc(Cl)cc1)C(Cl)(Cl)Cl,x,-5%,-2%,x,x,-6%
O=C1NC(=O)C(=Cc2ccsc2)C(=O)N1,-16%,-3%,-8%[10 µM],x,5%[9.22 µM],x
BrC(Br)Br,x,1%,-7%,x,x,-2%
CCC(=NC(C)c1ccccc1)c1c(O)[nH]c(=O)[nH]c1=O (stereo unspecified),9%,x,22%[10 µM],x,-3%[9.22 µM],x
COc1ccc(CN2CCCCC2c2cccnc2)cc1C (stereo unspecified),-3%,2%,7%,10%,4%,-12%
OCC(CBr)(CBr)CBr,x,18µM*,-47%,x,x,-9%
[O-]/[N+](=C/c1cccnc1)c1ccc(Br)cc1,-3%,1.8µM*,-11%[10 µM],-6%,-6%,-18%
O=C(CCCOc1ccc(Cl)cc1Cl)N1CCC2(CC1)OCCO2,12%,u,-9%,1%,-4%,-26%
CC(=O)Nc1ccccc1C(=O)OCC(=O)c1ccc2c(c1)OCCO2,0%,-6%,7%[10 µM],-19%,3%,x
Oc1ccc(/C=N/NP(=S)(c2ccccc2)c2ccccc2)cc1,-11%,20µM*,13%,-4%,-18%,32µM*
CCOC(=O)C1=CC(OC(CC)CC)C(NC(C)=O)C(N)C1 (stereo unspecified),-18%,7%,-40%,u,10%,-10%
SMILES,JMJD2E inh,ALDH1A1 block,HTT cytoprotect,Lamin A splicing,HttQ103 aggreg,HPGD inh
O=C(CCl)c1ccc(Cl)cc1Cl,x,0.16µM*,-104%,x,x,-9%
CC1CCCN(C(=O)CN2C3CCC2CC(O)(c2ccc(F)cc2)C3)C1 (stereo unspecified),1%,11%,-22%,x,10%,x
Nc1nc(=S)c2ncn([C@H]3O[C@@H](CO)[C@@H](O)[C@@H]3O)c2[nH]1,-11%[25.5 µM],u,-112%[17.1 µM],u,x,-16%
NCC(O)c1cc(O)c(O)cc1F (stereo unspecified),14µM*,-8%,x,u,x,-18%
ClC1=C(Cl)C2(Cl)C3C(Cl)C(Cl)CC3C1(Cl)C2(Cl)Cl (stereo unspecified),x,-16%,8%,x,x,-4%
COC1=CC(=O)O[C@@H](/C=C/c2ccc3c(c2)OCO3)C1,x,25µM*,-79%,x,x,-6%
C[C@@H]1CC[C@@]2(OC1)O[C@H]1[C@@H](O)[C@H]3[C@@H]4CC[C@H]5C[C@@H](O[C@@H]6O[C@H](CO)[C@H](O[C@@H]7O[C@H](CO)[C@@H](O)[C@H](O[C@@H]8OC[C@@H](O)[C@H](O)[C@H]8O)[C@H]7O[C@@H]7O[C@H](CO)[C@@H](O)[C@H](O[C@@H]8O[C@H](CO)[C@@H](O)[C@H](O)[C@H]8O)[C@H]7O)[C@H](O)[C@H]6O)[C@H](O)C[C@]5(C)[C@H]4CC[C@]3(C)[C@H]1[C@@H]2C,x,20µM*,-83%,x,x,-5%
CC(C)n1cc2c3c(cccc31)[C@@H]1C[C@H](C(=O)O[C@@H](C)[C@H](C)O)CN(C)[C@H]1C2,x,x,-8%[1.9 µM],x,x,x
O=C(CNC(=O)c1cccs1)OCC(=O)c1ccc([N+](=O)[O-])cc1,-7%,0.32µM*,8%[10 µM],x,-2%[9.22 µM],x
Cc1cccc(NC(=O)c2cccc(NS(=O)(=O)c3ccc(Cl)cc3)c2)c1,5%,u,4%,u,-1%,13µM*
C[C@@H]1[C@@H](C)N1C[C@H](O)Cn1ccnc1[N+](=O)[O-] (stereo partly specified),x,11%[13.5 µM],-5%[10 µM],x,x,-13%
O=P(O)(OP(=O)(O)c1ccccc1)c1ccccc1 (tested in a mixture with another compound),x,0%[13.5 µM],5%[10 µM],x,x,-9%
O=C1CN=C(c2ccccc2)c2cc([N+](=O)[O-])ccc2N1,x,1%,-66%,u,-1%,25µM*
c1ccc(OP(Oc2ccccc2)Oc2ccccc2)cc1,x,-16%,-46%,x,x,0%
CC/C(=N\Nc1cccc2ccccc12)c1c(O)[nH]c(=O)[nH]c1=O,u,14µM*,-8%[10 µM],-12%,-13%,u
CCC(=O)N1N=C(c2c(O)n(CCc3ccccc3)c(=O)[nH]c2=O)CC1c1ccc(OC)c(OC)c1 (stereo unspecified),20µM*,x,-5%[10 µM],x,-10%[9.22 µM],x
N#CC(C#N)=Cc1ccc(N2CCCC2)cc1,-12%,10µM*,-36%,x,-14%,x
O=C1NC(=O)C(C(CC(=O)c2ccccc2)c2ccccc2)C(=O)N1 (stereo unspecified),19%,0.1µM*,11%[10 µM],19%[46 µM],0%[9.22 µM],x
C[n+]1c(-c2ccccc2)cc(-c2ccc(Cl)cc2)cc1-c1ccccc1,u,u,-68%,-29%[46 µM],u,x

# Bioassay records as filed in PubChem.
